JMJD2A Tudor inh: qHTS Assay for Inhibitors of JMJD2A-Tudor Domain; AlphaScreen JMJD2A-Tudor / H3K4me3 peptide binding; Potency, µM (series often up to 114 µM), for the others: top-dose activity change, negative = inhibition, usual class: inhibitors; AID 504339, 2011; actives 4.4% (n = 390,000); also: potency is read from the fitted curve at half-maximal effect; % is scaled to controls: 0 for no effect and ±100 for the full control effect; nearly all actives have a fitted effect of over 50% in size
BAZ2B block: qHTS Assay for Inhibitors of BAZ2B | Bromodomain adjacent to zinc finger domain protein 2B (Homo sapiens), Q9UIF8 | AlphaScreen BAZ2B-H3K14Ac peptide displacement | Potency, µM (titrated, usually from 114 µM), inactives show at the top dose activity change, negative = inhibition, hits mostly inhibitors | actives 4.4% (n = 360,000); also: potency is read from the fitted curve at half-maximal effect; % is scaled to controls: 0 for no effect and ±100 for the full control effect; nearly all actives have a fitted effect of over 60% in size
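Protein-peptide AlphaScreen: BAZ2B 50 nM, b-H3K14Ac 50 nM, 1x PBS pH 7.4 + 0.01% Tween-20. Preincubation 30 min RT; cpd 30 min RT (top 110 uM); beads 20 min RT, light-protected.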
PI5P4Ka inh: qHTS for Inhibitors of phosphatidylinositol 5-phosphate 4-kinase (PI5P4K); Phosphatidylinositol 5-phosphate 4-kinase type-2 alpha (Homo sapiens), P48426; PI5P4Kalpha enzyme, ADP-Glo luminescence, 60 min; stronger effect = lower value; max response, %; actives 1.2% (n = 330,000); AID 652105, 2013; active = max response of -50% or lower; inconclusive = between -30% and -50%; inactive = -30% or higher; also: value at the top dose of about 77 µM; % is scaled to controls: 0 for no effect and ±100 for the full control effect
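Quantitative HTS of the MLSMR library against PI5P4Kalpha with substrate. ATP added last at 5 microM final; room temperature, 60 minutes. Remaining ATP depleted, ADP converted and read as luminescence.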
G9a block: qHTS Assay for Inhibitors of Histone Lysine Methyltransferase G9a. Histone-lysine N-methyltransferase EHMT2 (Homo sapiens), Q96KQ7. G9a H3K9 monomethylation, AlphaScreen, 2 h. Potency, µM (series often up to 102 µM), for the others: top-dose activity, negative = inhibition, actives largely listed as inhibitors. actives 8.8% (n = 350,000); also: potency is read from the fitted curve at half-maximal effect; % is scaled to controls: 0 for no effect and ±100 for the full control effect; nearly all actives have a fitted effect of over 75% in size
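G9a (20 nM) was preincubated 15 min with compound, then reacted 2 h at room temperature with 500 nM biotin-H3K9 peptide and 20 µM SAM. Monomethyl-H3K9 detected by AlphaScreen using anti-H3K9me1 antibody.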
PLK1 PBD inh: qHTS for Inhibitors of PLK1-PDB (polo-like kinase 1 - polo-box domain): Primary Screen | Serine/threonine-protein kinase PLK1 (Homo sapiens), P53350 | Plk1 PBD binding of FITC phosphopeptide, fluorescence polarization | Potency, µM, inactives show max response, negative = inhibition, usual class: inhibitors | actives 2.8% (n = 360,000); also: potency is read from the fitted curve at half-maximal effect; series mostly up to about 57 µM; % is scaled to controls: 0 for no effect and ±100 for the full control effect; nearly all actives have a fitted effect of over 65% in size
Target sequence (P53350 whole entry, looked up, the tested form may be a part): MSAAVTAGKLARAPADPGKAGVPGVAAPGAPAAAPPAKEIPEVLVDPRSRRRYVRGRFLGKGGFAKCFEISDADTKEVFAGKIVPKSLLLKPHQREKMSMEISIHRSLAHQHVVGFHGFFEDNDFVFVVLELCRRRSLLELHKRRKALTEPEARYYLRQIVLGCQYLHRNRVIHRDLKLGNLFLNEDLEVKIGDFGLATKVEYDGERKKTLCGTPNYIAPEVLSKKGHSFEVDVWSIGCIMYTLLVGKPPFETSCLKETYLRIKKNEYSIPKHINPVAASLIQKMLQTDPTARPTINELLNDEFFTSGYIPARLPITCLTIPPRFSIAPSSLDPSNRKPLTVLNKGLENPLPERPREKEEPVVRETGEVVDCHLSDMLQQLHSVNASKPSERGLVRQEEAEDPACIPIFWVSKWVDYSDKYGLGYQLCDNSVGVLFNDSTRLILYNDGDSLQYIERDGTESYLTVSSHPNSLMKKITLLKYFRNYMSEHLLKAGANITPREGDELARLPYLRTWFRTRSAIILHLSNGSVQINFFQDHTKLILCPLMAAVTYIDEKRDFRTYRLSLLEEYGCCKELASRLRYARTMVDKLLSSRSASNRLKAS
HP1b binding inh: HTS for Inhibitors of HP1-beta Chromodomain Interactions with Methylated Histone Tails | Chromobox protein homolog 1 (Homo sapiens), P83916 | AlphaScreen HP1-beta / biotin-H3K9me3 peptide binding | Potency, µM (titrated, usually from 114 µM), for inactives: at the top dose activity change, negative = inhibition, actives largely listed as inhibitors | actives 0.56% (n = 390,000); also: potency is read from the fitted curve at half-maximal effect; nearly all actives have a fitted effect of over 70% in size
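HP1-beta protein (50 nM final) preincubated 30 min at room temperature with biotinylated H3(1-18)K9me3 peptide (50 nM) in PBS pH 7.4, 0.01% Tween-20, then compound added for 30 min. AlphaScreen streptavidin donor/nickel chelate acceptor beads (10 ug/mL final), 30 min dark, luminescence read.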
The depositor's hits bear a star; [ ] = another dose, or the depositor's remark. Most compounds without a hit are left out; they make up all but 12% or so of the library. Unless noted, calls follow the shape of the dose curve; as a rule, active = well fitted curve in the direction sought with a large enough effect; inconclusive = small, poorly fitted or top-dose-only effect, or another doubt; inactive = no such curve, though single readings can be large; an effect the other way counts as inactive or inconclusive.

COC(=O)C1=C(C(=O)OC)C2(OC1c1ccccc1C)C(=O)c1ccccc1C2=O (centres undefined) was read as JMJD2A Tudor inh -13%, BAZ2B block 5%, PI5P4Ka inh 6, G9a block 14µM*, PLK1 PBD inh -10% and HP1b binding inh 17%.
Screening O=C(OCc1ccccc1)c1ccccc1 returned JMJD2A Tudor inh 67%, PI5P4Ka inh -5, G9a block 30%[12.7 µM], PLK1 PBD inh -12% and HP1b binding inh 90%.
Screening CCc1nc(N2CCCC(C)C2)c2oc3ccccc3c2n1 (centres undefined) returned JMJD2A Tudor inh 20µM*, BAZ2B block 57%, G9a block inconclusive, PLK1 PBD inh 15µM* and HP1b binding inh 63%.
Screening Cc1[nH]c2ccccc2c1SCC(=O)N1CCC(C)CC1 returned JMJD2A Tudor inh -8%, PI5P4Ka inh 0, G9a block -34%, PLK1 PBD inh 4% and HP1b binding inh 50%.
CC(CSC(=O)c1ccccc1)C(=O)N1C[C@@H](Sc2ccccc2)C[C@H]1C(=O)O (some centres undefined) was read as G9a block -32%[12.7 µM].
Screening O=S(=O)(c1ccc2ccccc2c1)N1CCN(C2CCN(Cc3ccccc3)CC2)CC1 returned JMJD2A Tudor inh 0.89µM*, BAZ2B block 28µM*, G9a block 5µM*, PLK1 PBD inh -5% and HP1b binding inh -46%.
CCOC(=O)c1ccc2c(c1)n(CC)c(/C=C/Nc1ccccc1)[n+]2CC was read as JMJD2A Tudor inh -17%, BAZ2B block -34%, G9a block 8%[0.501 µM], PLK1 PBD inh 2% and HP1b binding inh 41%.
For CCOC(=O)c1cnn(-c2ccc(OC)cc2)c1C1CCN(C(=O)OC(C)(C)C)CC1 the results were JMJD2A Tudor inh -4%, G9a block -2%[59 µM] and HP1b binding inh 41%.
`CCCCNC(=O)C1(C)CCN1Cc1cc(C)ccc1C` (centres undefined) gave PI5P4Ka inh -5 and PLK1 PBD inh -5%.
For Cc1cccc(N2CCC(N3CCN(C4CCCCC4)C(CCO)C3)CC2)c1C (centres undefined) the results were JMJD2A Tudor inh -1%, BAZ2B block 45µM*, PI5P4Ka inh 7, G9a block 16µM*, PLK1 PBD inh 5% and HP1b binding inh 18%.
`CCCCNC(=O)c1cccc(NC(=O)c2nsc3ccccc23)c1` gave JMJD2A Tudor inh -11%, BAZ2B block 0%, G9a block inconclusive and HP1b binding inh 14%[57 µM].
For O=C(Nc1nc2ccc(F)cc2s1)C1CC(=O)N(c2ccc3c(c2)OCCO3)C1 (centres undefined) the results were JMJD2A Tudor inh -12%, BAZ2B block -10%, PI5P4Ka inh -21, G9a block -42%[2.33 µM], PLK1 PBD inh 2% and HP1b binding inh 12%.
`CCOC(=O)C(=O)Nc1nc(-c2ccc3c(c2)CCN3C(=O)C2CC2)c(C)s1` gave JMJD2A Tudor inh -19%, BAZ2B block inconclusive, PI5P4Ka inh 4, G9a block 50µM*, PLK1 PBD inh -25% and HP1b binding inh 14%.
`COc1ccc(C2=NN(CN3C(=O)C(=O)c4ccccc43)C(c3ccc(OC)cc3)C2)cc1` (centres undefined) gave JMJD2A Tudor inh inconclusive, BAZ2B block inconclusive, PI5P4Ka inh -7, G9a block 45µM*, PLK1 PBD inh -19% and HP1b binding inh 9%.
`COc1cc(OC)c(/C=N/NC(=O)c2ccncc2)c(OC)c1` gave JMJD2A Tudor inh 4µM*, BAZ2B block 9%, PI5P4Ka inh -5, G9a block 3%, PLK1 PBD inh inconclusive and HP1b binding inh 16%.
Screening CC(C)(C)C(=O)/C=c1\s/c(=C\c2ccc(-c3ccc([N+](=O)[O-])cc3)o2)c(=O)n1CC(=O)NC(N)=O returned JMJD2A Tudor inh -8%, BAZ2B block inconclusive, PI5P4Ka inh inconclusive, G9a block 45µM*, PLK1 PBD inh 38% and HP1b binding inh 12%.
`CC(C)(C)c1ccc(C(=O)N2CCC2(C)C(=O)Nc2cnc3ccccc3c2)cc1` (centres undefined) gave PI5P4Ka inh 3 and PLK1 PBD inh -4%.
`CCOC(=O)c1noc2ncn(CC(=O)Nc3cccc(Cl)c3)c(=O)c12` gave JMJD2A Tudor inh -11%, BAZ2B block -3%, G9a block 10%[59 µM] and HP1b binding inh 15%[57 µM].
S=c1[nH]ncn1/N=C/c1cccc(Oc2ccccc2)c1 was read as JMJD2A Tudor inh 45µM*, BAZ2B block -38%, PI5P4Ka inh -7, G9a block -123%, PLK1 PBD inh -9% and HP1b binding inh inconclusive.
For COc1ccc2[nH]cc(CCNc3nc(-c4ccc(N(C)C)cc4)nc4ccccc34)c2c1 the results were G9a block -2%[0.501 µM].
For Cc1c(/C=C(\CC(=O)O)c2nc3ccccc3s2)cc(C#N)n1C the results were JMJD2A Tudor inh -5%[11.4 µM], BAZ2B block -35%, PI5P4Ka inh -19, G9a block inconclusive, PLK1 PBD inh 27µM* and HP1b binding inh -8%.
`COc1ccc(NC(=O)CSc2oc(-c3ccc(C)cc3)nc2S(=O)(=O)c2ccc(C)cc2)c(OC)c1` gave JMJD2A Tudor inh 56µM*, BAZ2B block 1%, G9a block inconclusive and HP1b binding inh inconclusive.
For CC1Oc2ccccc2OC1(O)c1ccccn1 (centres undefined) the results were JMJD2A Tudor inh 50µM*, BAZ2B block -24%, PI5P4Ka inh -2, G9a block 20µM*, PLK1 PBD inh -6% and HP1b binding inh 41%.
Screening Cc1cc(C(=O)NC2CCCN(Cc3ccccc3F)C2)n[nH]1 (centres undefined) returned JMJD2A Tudor inh -20%, BAZ2B block -1%, PI5P4Ka inh -6, G9a block -5%, PLK1 PBD inh 0% and HP1b binding inh 23%.

Screening results as filed in PubChem.
